Experimental data reported in publication PMC5540273 (PLoS ONE, 2017).
Values joined by “and” are separate entries in the source; they are usually repeats but may differ in a detail not shown here. Identical values can stand only once. Like-named read-outs stand apart in the source and are kept apart here.

How the values were obtained:
Details in all cases: n = 1
IRAK4 = test system: IRAK4
ITK = test system: ITK
[1] = test system: JAK1(JH1domain-catalytic)
[2] = test system: JAK1(JH2domain-pseudokinase)
[3] = test system: JAK2(JH1domain-catalytic)
[4] = test system: JAK3(JH1domain-catalytic)
JNK1 = test system: T1, JNK1
T1 construct: gene MAPK8

JNK2 = test system: T2, JNK2
T2 construct: gene MAPK9

JNK3 = test system: T3, JNK3
T3 construct: gene MAPK10

KIT-autoinhibited = test system: KIT-autoinhibited
KIT = test system: KIT
LATS1 = test system: LATS1
LATS2 = test system: LATS2
LCK = test system: LCK
LIMK1 = test system: LIMK1
LIMK2 = test system: LIMK2
LKB1 = test system: T4, LKB1
T4 construct: gene STK11

LOK = test system: T5, LOK
T5 construct: gene STK10

LRRK2 = test system: LRRK2
LTK = test system: LTK
[5] = concentration: 1 μM, replicates: in singlicate
[6] = concentration: 1 μM,replicates: in singlicate, 1 µM
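Further: KINOMEscan kinase panel screen.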

Cc1ccc(NC(=O)Nc2cccc(C(F)(F)F)c2)cc1 [GSK955403]
%Inh (IRAK4; 1 µM): 0%
%Inh (ITK; 1 µM): 12%
%Inh ([1]; 1 µM): 0%
%Inh ([2]; 1 µM): 12%
%Inh ([3]; 1 µM): 0%
%Inh ([4]; 1 µM): 0%
%Inh (JNK1; 1 µM): 58%
%Inh (JNK2; 1 µM): 26%
%Inh (JNK3; 1 µM): 46%
%Inh (KIT-autoinhibited; 1 µM): 3%
%Inh (KIT; 1 µM): 91.4%
%Inh (LATS1; 1 µM): 0%
%Inh (LATS2; 1 µM): 20%
%Inh (LCK; 1 µM): 6%
%Inh (LIMK1; 1 µM): 0%
%Inh (LIMK2; 1 µM): 10%
%Inh (LKB1; 1 µM): 16%
%Inh (LOK; 1 µM): 0%
%Inh (LRRK2; 1 µM): 0%
%Inh (LTK; 1 µM): 0%

Cl.O=C(Nc1cccc(-c2nn3ncccc3c2-c2ccnc(Nc3cccnc3)n2)c1)c1c(F)cccc1F [GSK312879]
%Inh (IRAK4; [5]): 28%
%Inh (ITK; [5]): 15%
%Inh [1, 5]: 15%
%Inh [2, 5]: 0%
%Inh [3, 5]: 23%
%Inh [4, 5]: 0%
%Inh (JNK1; [5]): 14%
%Inh (JNK2; [5]): 18%
%Inh (JNK3; [5]): 19%
%Inh (KIT-autoinhibited; [5]): 0%
%Inh (KIT; [5]): 36%
%Inh (LATS1; [5]): 2%
%Inh (LATS2; [5]): 0%
%Inh (LCK; [5]): 44%
%Inh (LIMK1; [5]): 2%
%Inh (LIMK2; [5]): 0%
%Inh (LKB1; [5]): 0%
%Inh (LOK; [5]): 0%
%Inh (LRRK2; [5]): 39%
%Inh (LTK; [5]): 3%

COc1cc2ncnc(Nc3ccc4nc(-c5ccccc5)[nH]c4c3)c2cc1OC.Cl [GW282450]
%Inh (IRAK4; [5]): 13%
%Inh (ITK; [5]): 14%
%Inh [1, 5]: 6%
%Inh [2, 5]: 0%
%Inh [3, 5]: 0%
%Inh [4, 5]: 0%
%Inh (JNK1; [5]): 18%
%Inh (JNK2; [5]): 26%
%Inh (JNK3; [5]): 19%
%Inh (KIT-autoinhibited; [5]): 0%
%Inh (KIT; [5]): 72%
%Inh (LATS1; [5]): 0%
%Inh (LATS2; [5]): 0%
%Inh (LCK; [5]): 33%
%Inh (LIMK1; [5]): 0%
%Inh (LIMK2; [5]): 0%
%Inh (LKB1; [5]): 0%
%Inh (LOK; [5]): 5%
%Inh (LRRK2; [5]): 0%
%Inh (LTK; [5]): 11%

Cc1cc(NCC(c2ccccc2)c2ccccc2)nc(NCc2ccc(C(F)(F)F)cc2)n1 [GW497681]
%Inh (IRAK4; [5]): 8%
%Inh (ITK; [5]): 0%
%Inh [1, 5]: 10%
%Inh [2, 5]: 0%
%Inh [3, 5]: 0%
%Inh [4, 5]: 0%
%Inh (JNK1; [5]): 0%
%Inh (JNK2; [5]): 0%
%Inh (JNK3; [5]): 0%
%Inh (KIT-autoinhibited; [5]): 0%
%Inh (KIT; [5]): 6%
%Inh (LATS1; [5]): 0%
%Inh (LATS2; [5]): 5%
%Inh (LCK; [5]): 0%
%Inh (LIMK1; [5]): 0%
%Inh (LIMK2; [5]): 9%
%Inh (LKB1; [5]): 12%
%Inh (LOK; [5]): 0%
%Inh (LRRK2; [5]): 0%
%Inh (LTK; [5]): 0%

COc1ccc(CNC(=O)NC2CCN(c3ccnc(Nc4cc(OC)c(OC)c(OC)c4)n3)C2)cc1 (stereo not shown) [GSK1379748]
%Inh (IRAK4; [5]): 0%
%Inh (ITK; [5]): 7%
%Inh [1, 5]: 0%
%Inh [2, 5]: 0%
%Inh [3, 5]: 87%
%Inh [4, 5]: 0%
%Inh (JNK1; [5]): 0%
%Inh (JNK2; [5]): 0%
%Inh (JNK3; [5]): 0%
%Inh (KIT-autoinhibited; [5]): 0%
%Inh (KIT; [5]): 57%
%Inh (LATS1; [5]): 0%
%Inh (LATS2; [5]): 11%
%Inh (LCK; [5]): 7%
%Inh (LIMK1; [5]): 0%
%Inh (LIMK2; [5]): 0%
%Inh (LKB1; [5]): 12%
%Inh (LOK; [5]): 0%
%Inh (LRRK2; [5]): 0%
%Inh (LTK; [5]): 64%

Nc1ncnc2[nH]c(-c3ccccc3)nc12 [AH5015]
%Inh (IRAK4; [5]): 52%
%Inh (ITK; [5]): 12%
%Inh [1, 5]: 8%
%Inh [2, 5]: 34%
%Inh [3, 5]: 47%
%Inh [4, 5]: 0%
%Inh (JNK1; [5]): 9%
%Inh (JNK2; [5]): 16%
%Inh (JNK3; [5]): 15%
%Inh (KIT-autoinhibited; [5]): 14%
%Inh (KIT; [5]): 21%
%Inh (LATS1; [5]): 0%
%Inh (LATS2; [5]): 0%
%Inh (LCK; [5]): 26%
%Inh (LIMK1; [5]): 15%
%Inh (LIMK2; [5]): 0%
%Inh (LKB1; [5]): 0%
%Inh (LOK; [5]): 0%
%Inh (LRRK2; [5]): 34%
%Inh (LTK; [5]): 91.4%

Cc1ccc(C(=O)Nc2ccc(Nc3ccnc4cc(-c5ccccn5)ccc34)cc2O)cc1.Cl [GW440146]
%Inh (IRAK4; [5]): 9%
%Inh (ITK; [5]): 0%
%Inh [1, 5]: 16%
%Inh [2, 5]: 0%
%Inh [3, 5]: 5%
%Inh [4, 5]: 0%
%Inh (JNK1; [5]): 5%
%Inh (JNK2; [5]): 15%
%Inh (JNK3; [5]): 0%
%Inh (KIT-autoinhibited; [5]): 17%
%Inh (KIT; [5]): 89%
%Inh (LATS1; [5]): 0%
%Inh (LATS2; [5]): 0%
%Inh (LCK; [5]): 84%
%Inh (LIMK1; [5]): 0%
%Inh (LIMK2; [5]): 2%
%Inh (LKB1; [5]): 9%
%Inh (LOK; [5]): 14%
%Inh (LRRK2; [5]): 4%
%Inh (LTK; [5]): 12%

CSc1nn2c(=O)cc(N3CCOCC3)nc2n1Cc1cccc(C(F)(F)F)c1C [GSK2363608]
%Inh (IRAK4; [6]): 12% and 18%
%Inh (ITK; [6]): 2% and 12%
%Inh [1, 6]: 13% and 30%
%Inh [2, 5]: 0%
%Inh [3, 6]: 100% and 0%
%Inh [4, 5]: 0%
%Inh (JNK1; [6]): 2% and 16%
%Inh (JNK2; [6]): 15% and 5%
%Inh (JNK3; [6]): 7% and 3%
%Inh (KIT-autoinhibited; [6]): 2% and 0%
%Inh (KIT; [5]): 4%
%Inh (LATS1; [5]): 0%
%Inh (LATS2; [6]): 13% and 0%
%Inh (LCK; [6]): 29% and 2%
%Inh (LIMK1; [6]): 6% and 17%
%Inh (LIMK2; [6]): 20% and 0%
%Inh (LKB1; [5]): 0%
%Inh (LOK; [5]): 0%
%Inh (LRRK2; [5]): 0%
%Inh (LTK; [6]): 17% and 0%

Nc1nc(-c2nccs2)c(-c2ccnc3ccccc23)s1 [GW693542]
%Inh (IRAK4; [5]): 16%
%Inh (ITK; [5]): 6%
%Inh [1, 5]: 17%
%Inh [2, 5]: 0%
%Inh [3, 5]: 10%
%Inh [4, 5]: 0%
%Inh (JNK1; [5]): 20%
%Inh (JNK2; [5]): 22%
%Inh (JNK3; [5]): 1%
%Inh (KIT-autoinhibited; [5]): 0%
%Inh (KIT; [5]): 0%
%Inh (LATS1; [5]): 22%
%Inh (LATS2; [5]): 0%
%Inh (LCK; [5]): 13%
%Inh (LIMK1; [5]): 6%
%Inh (LIMK2; [5]): 0%
%Inh (LKB1; [5]): 0%
%Inh (LOK; [5]): 0%
%Inh (LRRK2; [5]): 19%
%Inh (LTK; [5]): 4%

Fc1cc(Cl)ccc1Nc1ccnc2cc(-c3ccc(CN4CCCCC4)o3)ccc12 [GW560116]
%Inh (IRAK4; [5]): 0%
%Inh (ITK; [5]): 2%
%Inh [1, 5]: 11%
%Inh [2, 5]: 0%
%Inh [3, 5]: 24%
%Inh [4, 5]: 0%
%Inh (JNK1; [5]): 0%
%Inh (JNK2; [5]): 1%
%Inh (JNK3; [5]): 0%
%Inh (KIT-autoinhibited; [5]): 0%
%Inh (KIT; [5]): 61%
%Inh (LATS1; [5]): 3%
%Inh (LATS2; [5]): 0%
%Inh (LCK; [5]): 35%
%Inh (LIMK1; [5]): 0%
%Inh (LIMK2; [5]): 0%
%Inh (LKB1; [5]): 0%
%Inh (LOK; [5]): 0%
%Inh (LRRK2; [5]): 0%
%Inh (LTK; [5]): 8%

CS(=O)(=O)c1ccc(-c2nc3n(c2-c2ccncc2)CCC3)cc1 [SKF-105942]
%Inh (IRAK4; [5]): 23%
%Inh (ITK; [5]): 7%
%Inh [1, 5]: 6%
%Inh [2, 5]: 0%
%Inh [3, 5]: 0%
%Inh [4, 5]: 0%
%Inh (JNK1; [5]): 41%
%Inh (JNK2; [5]): 16%
%Inh (JNK3; [5]): 0%
%Inh (KIT-autoinhibited; [5]): 7%
%Inh (KIT; [5]): 0%
%Inh (LATS1; [5]): 0%
%Inh (LATS2; [5]): 0%
%Inh (LCK; [5]): 8%
%Inh (LIMK1; [5]): 19%
%Inh (LIMK2; [5]): 0%
%Inh (LKB1; [5]): 0%
%Inh (LOK; [5]): 0%
%Inh (LRRK2; [5]): 0%
%Inh (LTK; [5]): 0%
